Bioassay records as filed in PubChem BioAssay.
The entries come from a sample that favours hits as a whole.
LASV entry inh – inhibitors of Lassa virus binding or cell entry; Lassa virus pseudotype entry inhibition, cell reporter; Potency, µM (top dose mostly 37.9 µM), without a hit: at the top dose activity change, negative = inhibition, actives largely listed as inhibitors; hit rate 1.2% among 300,000; AID 540256; calls by dose curve; tested in HEK293 cells; further: potency means the concentration at half of the fitted maximal effect; on the % scale 0 is the no-effect control and ±100 the full control effect; nearly all actives have a fitted effect of over 50% in size
CHX counter – affects cycloheximide protein synthesis inhibition readout, counter-screen; cell reporter, cycloheximide protein synthesis inhibition counterscreen; max response, %; hit rate 12% among 300,000; AID 2314; in the data active means max response mostly above about 13%, no sharp cut-off; inactive means mostly below about 14%; further: read at 38.3 µM for the half of the compounds with a filed dose; 0% is about no effect
Marburg entry inh – inhibitors of Marburg virus binding or cell entry; Marburg virus pseudotyped entry inhibition, cell reporter; Potency, µM (series often up to 37.8 µM), for inactives: at the top dose activity change, negative = inhibition, most hits filed as inhibitors; AID 540276; hit rate 1.8% among 300,000; calls by dose curve; tested in HEK293 cells; further: potency means the concentration at half of the fitted maximal effect; on the % scale 0 is the no-effect control and ±100 the full control effect
Shiga toxin inh – inhibitors of Shiga toxin in Vero cells; Vero cells, Shiga toxin protein synthesis inhibition reporter; hit rate 9.2% among 290,000; inhibition, % at 38.7 µM; AID 2315; in the data active means inhibition mostly above about 28%, no sharp cut-off; inactive means mostly below about 43%; further: 0% is about no effect
AMA1-RON2 inh – disrupts binding of P. falciparum AMA1 to RON2; hit rate 0.2% among 360,000; AID 720542; Potency, µM (doses to about 58.2 µM), without a hit: top-dose activity change, negative = inhibition, most hits filed as inhibitors; AlphaScreen AMA1-biotinylated RON2 peptide binding; active means well fitted inhibition curve with a large enough effect; inconclusive means small, poorly fitted or top-dose-only effect; inactive means no such curve, though single readings can be large or run the other way;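 further: potency means the concentration at half of the fitted maximal effect; 0% = vehicle wells and -100% = peptide control; nearly all actives have a fitted effect of over 45% in size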
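AMA1 (3D7) with his tag at 25 nM final met compounds first, then biotinylated RON2 peptide at 25 nM; detection used donor plus acceptor beads, 10 µg/mL apiece, read by AlphaScreen after 30 min at room temperature.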
* marks the source's active call; other numbers are inactive results; [ ] = remark or other dose.

`COc1ccc(NC(=O)c2ccc(NC(=O)CN3CCC(C(N)=O)CC3)cc2)cc1` gave LASV entry inh 29%, Marburg entry inh 5% and AMA1-RON2 inh 7%.
`O=C(NCc1cccs1)c1cc2c(s1)CCCC2` gave LASV entry inh -31%, CHX counter 45*, Marburg entry inh inconclusive, Shiga toxin inh 86* and AMA1-RON2 inh -6%.
For COc1cccc(NC(=O)N2CCCc3ccccc32)c1 the results were CHX counter 47*, Shiga toxin inh 73* and AMA1-RON2 inh 5%.
C/C(=N\Nc1ccc2nncn2n1)c1ccccn1 was read as LASV entry inh inconclusive, CHX counter -2, Marburg entry inh inconclusive, Shiga toxin inh 8 and AMA1-RON2 inh 7%.
For O=C(Nc1nc2ccccc2s1)c1ccc(F)cc1 the results were CHX counter 32*, Shiga toxin inh 82* and AMA1-RON2 inh -4%.
O=C(SCC(O)C(O)CS)c1cccs1 (centres undefined) was read as CHX counter 1, Shiga toxin inh 3 and AMA1-RON2 inh 83%.
Screening COc1cc(OC)cc(C(=O)/C=C2\Sc3ccccc3N2C)c1 returned LASV entry inh 15%[46.1 µM], CHX counter 41*, Marburg entry inh 2%[46.1 µM], Shiga toxin inh 42* and AMA1-RON2 inh 6%.
For Cc1cc(C)cc(N=Cc2c(O)c3ccccc3oc2=O)c1 the results were LASV entry inh inconclusive, CHX counter 15, Marburg entry inh 4%, Shiga toxin inh 12 and AMA1-RON2 inh 6%.
CCOC(=O)C1(Cc2ccccc2C)CCCN(C(=O)c2cc(C3CC3)[nH]n2)C1 (centres undefined) was read as LASV entry inh -26%, CHX counter -3, Marburg entry inh 9%[46.1 µM], Shiga toxin inh -8 and AMA1-RON2 inh -14%.
`CCOc1cc(/C=N/N2C(=O)NC3(CCCCC3)C2=O)cc(Br)c1O` gave CHX counter 20, Shiga toxin inh 16 and AMA1-RON2 inh 0%.
`Cn1c(/C=C(\C#N)C(N)=S)ccc1-c1ccc(Br)cc1` gave CHX counter 15*, Shiga toxin inh 27 and AMA1-RON2 inh -1%.
For CC1CN(C(=O)c2cccc(COc3ccccc3Cl)c2)CC(C)O1 (centres undefined) the results were LASV entry inh 0%[46.1 µM], CHX counter 40*, Marburg entry inh inconclusive, Shiga toxin inh 135* and AMA1-RON2 inh 13%.
Screening O=S(=O)(Cc1ncc(C(F)(F)F)cc1Cl)c1ccccc1 returned LASV entry inh inconclusive, CHX counter 45*, Marburg entry inh -24%[46.1 µM], Shiga toxin inh 51* and AMA1-RON2 inh -9%.
For O=P1(O)Cc2ccccc2-c2ccccc21 the results were LASV entry inh -3%, Marburg entry inh 23% and AMA1-RON2 inh 11%.
`S=C1NC2(CCCC2)N=C1c1ccccc1` gave CHX counter 21*, Shiga toxin inh 39 and AMA1-RON2 inh 16%.
Nc1nccc(-c2ccc(-n3cccc3)cc2)n1 was read as LASV entry inh 12%[46.1 µM], CHX counter 23*, Marburg entry inh 2%[46.1 µM], Shiga toxin inh 53* and AMA1-RON2 inh 12%.
`CCOc1ccc(NC(=O)c2ccc3c(c2)nnn3C2CCCC2)cc1` gave LASV entry inh -2%[46.1 µM].
Screening COc1ccc2cc3cc(C(=O)Nc4ccccc4N4CCN(C)CC4)oc3nc2c1 returned LASV entry inh 13%, CHX counter -3, Marburg entry inh -17%, Shiga toxin inh -21 and AMA1-RON2 inh 7%.
`Cc1ccc(-c2ccc(CCC(=O)O)n2-c2ccc(C(=O)O)cc2)cc1` gave CHX counter 11, Shiga toxin inh 36 and AMA1-RON2 inh -5%.
Screening COc1cc(C(=O)N(CCN(C)C)CC2CCCN(Cc3ccccc3F)C2)ccc1C (centres undefined) returned CHX counter -1, Shiga toxin inh 10 and AMA1-RON2 inh -12%.
For O=C(CCn1cnnn1)Nc1cccc(F)c1 the results were LASV entry inh 5%, CHX counter 1, Marburg entry inh -1%, Shiga toxin inh 15 and AMA1-RON2 inh -5%.
CNC(=O)Nc1ccc2nc(C)sc2c1 was read as LASV entry inh 8%, CHX counter 16*, Marburg entry inh -6%, Shiga toxin inh 18 and AMA1-RON2 inh 5%.
`CN1CCN(NC(=O)Nc2ccc(Br)cc2Cl)CC1` gave LASV entry inh -2%[46.1 µM], CHX counter 16*, Marburg entry inh inconclusive, Shiga toxin inh 38 and AMA1-RON2 inh -13%.
`COC(=O)Nc1ccc(OCc2ccccc2)cc1` gave LASV entry inh inconclusive, CHX counter 60*, Marburg entry inh inconclusive, Shiga toxin inh 72* and AMA1-RON2 inh 4%.
For CC(=NNc1nc2ccccc2s1)c1ncccn1 the results were LASV entry inh 1µM*, Marburg entry inh inconclusive and AMA1-RON2 inh inconclusive.
`Cc1[nH]n(C2=NCCS2)c(=O)c1N=Nc1ccccc1` gave LASV entry inh 0%, CHX counter 9, Marburg entry inh 10%[46.1 µM], Shiga toxin inh 7 and AMA1-RON2 inh 50%.
Screening COc1ccc(OC)c(NC(=O)c2cc3ccccc3cc2OC)c1 returned LASV entry inh -3%[46.1 µM], CHX counter 2, Marburg entry inh 24%[46.1 µM], Shiga toxin inh 43 and AMA1-RON2 inh -5%.
For Cc1csc(NC(=O)c2ccc(C)c([N+](=O)[O-])c2)n1 the results were LASV entry inh inconclusive, CHX counter 42*, Marburg entry inh inconclusive, Shiga toxin inh 45 and AMA1-RON2 inh -4%.
`Cc1cc(C)cc(OCC(=O)NCC2CCCO2)c1` (centres undefined) gave LASV entry inh 7%, CHX counter 24*, Marburg entry inh 5%, Shiga toxin inh 100* and AMA1-RON2 inh 22%.
`COc1ccc(NC(=O)CC2C(=O)N(c3ccc(OC)cc3)C(=O)N2Cc2ccc(OC)c(OC)c2)cc1` (centres undefined) gave LASV entry inh 0%[46.1 µM], CHX counter 2, Marburg entry inh 0%[46.1 µM], Shiga toxin inh -3 and AMA1-RON2 inh -11%.
For CC(=O)Nc1ccc(NC(=O)CSc2ccc(-c3ccco3)nn2)cc1 the results were LASV entry inh 5%, CHX counter -2, Marburg entry inh 24%, Shiga toxin inh 8 and AMA1-RON2 inh -8%.
For CCCOc1c(Cl)cc(C(=O)N(Cc2cccc(OC)c2)C2CCS(=O)(=O)C2)cc1Cl (centres undefined) the results were LASV entry inh 7%[46.1 µM] and Marburg entry inh inconclusive.
For COc1cccc(C(=O)Nc2nc3ccccc3s2)c1 the results were CHX counter 35*, Shiga toxin inh 57* and AMA1-RON2 inh -4%.
COc1ccc(C(=O)Nc2ccc(S(=O)(=O)N3CCOCC3)cc2)cc1 was read as LASV entry inh 14%, Marburg entry inh 10% and AMA1-RON2 inh -19%.
